Yeast superoxide = lowers age-related superoxide in aged yeast cells | AID 2690 | 330,000 tested, 0.18% active | superoxide response (% of plate mean), % at 10 µM | S. cerevisiae aged cells, superoxide DHE fluorescence; hits give low values;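 active means superoxide response under a set limit, about three screen SD below normal, cut at about 65% in these data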;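 further: yeast aged for seven days with compound at 30 °C before DHE staining; 100% = average MFI of all compound-treated wells on the plate with controls excluded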
ALR inh = inhibitors of human sulfhydryl oxidase ALR; AID 485317; inhibition, % (test concentration not listed); 290,000 tested, 3.8% active; purified ALR, DTT oxidation, H2O2 HRP-luminol luminescence;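 active means mean replicate inhibition above about 79%, with every replicate also reaching it, limit read from the data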
APOBEC3G inh = APOBEC3G (human) deaminase inhibition. Q9HC16. recombinant A3G, ssDNA deamination FAM/TAMRA fluorescence. inhibition, % at 20 µM. 330,000 tested, 0.28% active;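 active means inhibition of at least 40% at 20 µM, with no more than 30% in the related APOBEC3A deaminase screen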;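 further: plate controls were DMSO wells with A3G for no effect and wells lacking A3G enzyme for full effect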
APOBEC3A inh = blocks human APOBEC3A ssDNA deamination. AID 493011. P31941. 330,000 tested, 0.41% active. inhibition, % at 20 µM. recombinant A3A, FAM/TAMRA ssDNA deamination fluorescence;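 active means at least 40% inhibition at 20 µM here, with at most 30% in a related deaminase screen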;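 further: plate controls were A3A with DMSO for no effect and wells lacking A3A enzyme for full effect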
NRP1-CendR mod = alters CendR peptide binding to human NRP-1; O14786; 360,000 tested, 0.85% active; FAM-RPARPAR peptide binding to NRP-1, fluorescence polarization; inhibition, % at 25 µM;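 active means inhibition or corrected inhibition above about 18%, plus a signal ratio from 0.5 to 1.5, limit read from the data, passing the limit was not always enough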
Target sequence (O14786 whole entry, looked up): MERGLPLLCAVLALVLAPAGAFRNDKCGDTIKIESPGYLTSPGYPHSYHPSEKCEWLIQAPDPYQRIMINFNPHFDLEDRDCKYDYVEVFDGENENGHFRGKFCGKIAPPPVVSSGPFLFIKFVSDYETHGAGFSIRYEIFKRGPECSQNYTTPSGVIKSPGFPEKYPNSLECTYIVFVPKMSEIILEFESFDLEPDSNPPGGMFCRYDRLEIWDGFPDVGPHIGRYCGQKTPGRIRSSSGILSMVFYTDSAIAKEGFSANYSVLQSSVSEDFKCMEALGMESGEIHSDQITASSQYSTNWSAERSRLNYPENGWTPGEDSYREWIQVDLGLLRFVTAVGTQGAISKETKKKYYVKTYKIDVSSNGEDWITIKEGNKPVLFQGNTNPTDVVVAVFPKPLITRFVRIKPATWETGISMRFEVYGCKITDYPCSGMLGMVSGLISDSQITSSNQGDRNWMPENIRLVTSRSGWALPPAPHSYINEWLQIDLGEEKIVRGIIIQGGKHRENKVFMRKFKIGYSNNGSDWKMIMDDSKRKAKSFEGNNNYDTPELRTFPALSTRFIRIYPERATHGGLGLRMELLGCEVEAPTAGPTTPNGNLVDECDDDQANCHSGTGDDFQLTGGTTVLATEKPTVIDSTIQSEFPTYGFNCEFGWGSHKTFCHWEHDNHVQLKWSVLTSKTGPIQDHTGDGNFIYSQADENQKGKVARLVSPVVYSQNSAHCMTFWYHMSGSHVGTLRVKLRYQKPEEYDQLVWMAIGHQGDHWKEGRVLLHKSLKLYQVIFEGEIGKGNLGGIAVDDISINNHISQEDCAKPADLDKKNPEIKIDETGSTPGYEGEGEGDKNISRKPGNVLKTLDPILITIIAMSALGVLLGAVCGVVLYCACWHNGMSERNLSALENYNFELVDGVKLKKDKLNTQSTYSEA
PfM18AAP inh = blocks P. falciparum M18 aspartyl aminopeptidase; inhibition, % at 7.35 µM; AID 1822; 290,000 tested, 1.2% active; recombinant PfM18AAP, H-Glu-NHMec fluorogenic cleavage;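 active means inhibition above the campaign mean inhibition over all tested compounds plus 3 SD, cut at about 28% in these data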;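 further: 0% = plate median of test compound wells and 100% = 2 mM ZnCl2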
* marks the source's active call; other numbers are inactive results; i = inactive; ? = inconclusive; . = no result given. Shown are actives, neighbours in structure and some others; about 5.2% of the full set was active somewhere.

SMILES | Yeast superoxide | ALR inh | APOBEC3G inh | APOBEC3A inh | NRP1-CendR mod | PfM18AAP inh
O=C(O)C1C2CCC(C2)C1C(=O)Nc1ccc(Cl)c(Cl)c1 (stereo not drawn) | 100 | 9 | -8 | -1 | 10 | .
COc1ccc(C2SCC(=O)N2c2ccc(F)cc2)cc1 (stereo not drawn) | 104 | 99* | -4 | -4 | -10 | -5
O=C(c1cccs1)N(CC1CCCO1)c1nc(-c2ccccc2)cs1 (stereo not drawn) | 166 | -3 | -6 | 0 | -12 | -8
CCSc1ccc2c(c1)N(CCCN1CCN(C)CC1)c1ccccc1S2 | 104 | 97* | -3 | -2 | -3 | .
Cc1nc2ccccn2c1/C(O)=C1\C(=O)C(=O)N(CCN(C)C)C1c1ccco1 (stereo not drawn) | 93 | -11 | 1 | 2 | 10 | 1
CCCN(C(=O)CSc1cc(-c2ccccc2)c2ccc(OC)cc2n1)C1CCS(=O)(=O)C1 (stereo not drawn) | 107 | 0 | -10 | -4 | -6 | -8
COc1ccc(N2CSC3=C(C#N)C(c4cccs4)CC(=O)N3C2)cc1 (stereo not drawn) | 91 | 11 | . | . | 0 | 43*
CCOc1ccc(-n2c(SCC(=O)Nc3ccc(C(=O)O)cc3)nc3ccccc3c2=O)cc1 | 108 | . | -1 | -4 | -20 | -1
COc1ccc(C)cc1NCc1ccc(OC)c(C)c1OC | 100 | 77* | -8 | -4 | 16 | 7
CCc1ccc(NC(=O)Cn2cnc3c(=O)n(C)c(=O)n(C)c32)cc1 | 103 | . | 34 | 69 | 4 | 1
Nc1nc(CSc2nc3ccccc3s2)nc(N2CCOCC2)n1 | 98 | 99* | 0 | 2 | -30 | -2
CCCc1nc(SCC(=O)c2ccc(F)cc2)c2ccccc2n1 | 95 | 99* | 0 | 0 | 6 | 7
Cc1[nH]n(C)c(=O)c1C(=O)c1c(-c2ccccc2Cl)noc1C | 65* | 85* | -3 | 1 | 0 | 7
Cc1ccc(C)c(OCC(=O)Nc2cc(C(=O)O)cc(C(=O)O)c2)c1 | 97 | -1 | -8 | 0 | -13 | 0
CC(C)C(=O)Nc1ccc(COc2ccccc2CN(Cc2ccccc2)C(=O)OC(C)(C)C)cc1 | . | . | . | . | 0 | .
Cc1c(NC(=O)OCCNC(=O)Nc2ccccc2)sc(=S)n1C | 97 | 98* | -6 | -3 | -12 | 3
COc1ccc(N2CCN(CC(O)COc3cc(C)ccc3C)CC2)cc1 (stereo not drawn) | 83 | 9 | -6 | -8 | 9 | 5
CN(C)c1ccc(/C=C2\SC(=O)N(CCc3nnc(N)s3)C2=O)cc1 | 104 | 97* | 11 | 14 | -93 | 11
COc1cc(/C=C/C(=O)C2C(=O)C=C(C)OC2=O)cc(OC)c1O (stereo not drawn) | 75 | 99* | -4 | 1 | -6 | 31*
Cc1nnc2n(c1=O)N=C(c1ccc(Cl)cc1)CS2 | 118 | 99* | 1 | 6 | 0 | 11
CCC1CCCCN1CCCNC(=O)CS(=O)(=O)Cc1nc(-c2cccc(OC)c2)oc1C (stereo not drawn) | 81 | 98* | 0 | 1 | 0 | 2
O=C(COC(=O)c1ccc(O)cc1O)Nc1ccc2ccccc2c1 | 125 | 2 | -6 | 7 | -9 | .
CCCC(=O)Nc1ccc2c(c1)nc1n2CCN(C2CCCCC2)C1 | 107 | -117 | -5 | -6 | -32 | 5
CCOc1cc(/C=N/NC(=O)N/N=C/c2ccc(O)c(OCC)c2)ccc1O | 95 | 99* | -3 | 1 | . | .
COc1cc2c3c(c1)c(C1=NC(=S)NC1=O)c(O)n3C(C)(C)C=C2C | 105 | -16 | -6 | 1 | -1 | 1
SMILES | Yeast superoxide | ALR inh | APOBEC3G inh | APOBEC3A inh | NRP1-CendR mod | PfM18AAP inh
O=C(Nc1nnc(S(=O)(=O)N2CCOCC2)s1)c1ccccc1 | 150 | 99* | 16 | 6 | 1 | 4
CC(C)c1ccc(/C=N/Nc2cc(N3CCOCC3)nc(N3CCOCC3)n2)cc1 | 78 | 6 | -10 | -7 | -6 | -1
CCc1c(O)nc(SCC(N)=O)n(-c2ccccc2F)c1=O | 91 | -11 | 0 | -1 | 3 | -5
COCC(C)n1c(C)cc(C(=O)CSc2ncccn2)c1C (stereo not drawn) | 98 | -4 | -2 | -2 | 1 | -10
COc1cccc(-c2nc(-c3ccccc3)c(-c3ccccc3)[nH]2)c1OCC(=O)O | 98 | 5 | -6 | -3 | -4 | 3
CCOC(=O)C1CCN(C2=NC(=O)/C(=C/c3ccc(O)cc3)S2)CC1 | 89 | 98* | -6 | -2 | -2 | 15
Cc1ccc(-n2ncc3c(SCC(=O)NNC(=O)C(C)C)ncnc32)cc1 | 96 | 2 | -9 | -2 | 5 | -3
CC(C)CN(CCNC(=O)CC1Oc2ccccc2NC1=O)CC(C)C (stereo not drawn) | 91 | ? | -3 | 0 | 4 | 5
O=C(NNc1c2ccccc2nc2ccccc12)c1ccccc1O | 90 | 99* | 7 | 5 | 1 | -5
COc1ccccc1CNC(=O)CCS(=O)(=O)c1ccc2c(c1)CCCN2C(C)=O | 102 | -2 | 0 | 0 | 21 | 2
CCOC(=O)c1sc(-c2cccs2)nc1C | 107 | -7 | 1 | 0 | -2 | -1
COc1ccc(CCC(=O)N2CCN(c3ccc(OC)cc3)CC2)cc1 | . | . | -12 | -6 | 8 | 6
Brc1ccc(-c2nc3ncccn3c2Nc2ccc3c(c2)OCCO3)o1 | 89 | 98* | -3 | 1 | 8 | -14
O=C(Cc1c(F)cccc1Cl)NC1=NCCS1 | 91 | 0 | 0 | 0 | -3 | 1
CCCN1CCC(=O)N([C@H](CSc2ccc(Br)cc2)c2ccccc2)CC1 | 95 | . | -4 | 0 | 24* | .
COc1cc(/C(C)=N/NC(=O)Cc2c(C)[nH][nH]c2=O)ccc1O | 90 | 99* | -2 | -2 | 0 | -7
CCO[C@H]1OC(C(=O)NC2CC2)=C[C@@H](c2ccccc2)[C@@H]1CCCO | 103 | 11 | 7 | 2 | 26* | .
COc1ccccc1NCCC(=O)OCC(=O)Nc1cc([N+](=O)[O-])ccc1F | 111 | 93* | -5 | -5 | -1 | .
O=C(O)c1ccc(CNS(=O)(=O)c2ccc3ccccc3c2)cc1 | 119 | -14 | -4 | 1 | 8 | 1
CCCCNC(=O)N(O)C1N(/N=C/c2cccs2)C(=S)SC1(C)C (stereo not drawn) | i | -4 | -2 | -1 | -8 | -2
CN(C)CCN(C)Cc1c2ccccc2c(CN(C)CCN(C)C)c2ccccc12 | 100 | -9 | 0 | 1 | 44 | 29*
CCCCNC(=S)Nc1ccc(F)cc1 | 97 | -3 | -5 | -5 | -4 | -2
Cc1cc(=O)oc2cc(OCC(=O)N/N=C/c3ccccc3[N+](=O)[O-])ccc12 | 95 | -5 | -7 | -4 | -8 | 1
CCCCCCCCCn1c2c(c(=N)c3c1CCC3)CCC2 | 109 | -24 | -1 | 0 | 1 | -5
COc1ccc(-c2nnn(CC(=O)N3CCN(c4ccccc4OC)CC3)n2)cc1OC | 94 | . | -1 | 4 | -5 | 4
Nc1ccc2cccc(O)c2c1 | . | . | . | . | 28* | .
CCC1CCCCN1CCCNC(=O)c1ccc(CS(=O)(=O)Cc2ccc(Cl)cc2)o1 (stereo not drawn) | 102 | -4 | -5 | -3 | 6 | -7
